# Reference: PubChem BioAssay (NCATS)
# Inconclusive results are not listed. Where a call stands in place of a potency, no number is given. Active and inactive are the calls of the source. Unless noted, calls come from the whole dose curve; as a rule, active = well fitted curve in the direction sought with a large enough effect; inconclusive = small, poorly fitted or top-dose-only effect, or another doubt; inactive = no such curve, though single readings can be large; an effect the other way counts as inactive or inconclusive.
# Columns and labels:
# [1] = Cytometric Cell-Based qHTS for Inhibitors of the mTORC1 Signaling Pathway in MEF (Tsc2-/-, p53-/-) Cells (AID 2660);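 note: Tsc2 and p53 null MEFs carrying empty vector with compound for 24 h; percent of cells above a phospho-rpS6 to PI ratio cutoff in each well; series mostly up to about 38 µM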
# In short: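 Percent of cells positive for normalized phospho-S6 staining is reported, with the cutoff set from rapamycin (7.5 nM) versus DMSO wells. Tsc2-/-, p53-/- MEFs received compound for 24 hrs.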
# [2] = High Content Imaging Cell-Based qHTS for Inhibitors of the mTORC1 Signaling Pathway in MEF (Tsc2-/-, p53-/-) Cells (AID 2666);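 note: percent of cells scored positive for phospho-rpS6 Ser235/236 immunostaining by imaging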
# In short: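 MEF Tsc2-/- p53-/- (empty vector), DMEM/10% FBS; cpd 24 h 37 °C; PFA fix, Alexa-488 p-rpS6 S235/236 Ab, Hoechst; imaged; rapamycin-defined inhibition; % positive cells/well.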
# [3] = High Content Imaging Cell-Based qHTS for Inhibitors of the mTORC1 Signaling Pathway in MEF Cells (AID 2667);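 note: Tsc2-/- p53-/- MEFs stably re-expressing wild-type Tsc2 exposed 24 h; series mostly up to about 38 µM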
# In short: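 Read-out is the share of phospho-rpS6-positive cells per well, from Hoechst-normalized Alexa-488 Ser235/236 staining imaged on IN Cell. Cells: WT Tsc2-expressing Tsc2-/-, p53-/- MEFs exposed to compound for 24 hrs.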
# [4] = Cytometry Cell-Based qHTS for Inhibitors of the mTORC1 Signaling Pathway in MEF cells (AID 2668);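 note: Tsc2-/- p53-/- mouse embryonic fibroblasts stably re-expressing wild-type Tsc2; percent cells positive for phospho-rpS6 Ser235/236 relative to propidium iodide stain; series mostly up to about 38 µM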
# In short: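 MEFs (Tsc2-/-, p53-/- stably expressing WT Tsc2) treated 24 h at 37 degree Celsius, fixed, stained with Alexa-488 anti-phospho-rpS6 Ser235/236 and propidium iodide; Acumen laser scanning. Reported as % positive cells, phospho-S6 normalized to PI.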
# [5] = target: ATP-dependent DNA helicase Q1 (Homo sapiens) (UniProt P46063); experiment: qHTS Validation Assay for Inhibitors of RecQ-Like Dna Helicase 1 (RECQ1) (AID 2353)
# In short: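 RECQ1T1 50 nM; forked duplex (20 bp + 30-nt ss tails) 200 nM, ATP 2 mM final; pH 8.0, 2 mM MgCl2, 2.5 ug/ml poly(dI-dC); 15 min compound preincubation; discontinuous kinetic read over 2 h at RT.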
# [6] = Validation screen for inhibitors of Lassa infection (AID 463096; calls by dose curve)
# [7] = Validation screen for small molecules that induce DNA re-replication in MCF 10A normal breast cells (AID 463097); note: nearly all actives have a fitted effect of over 60% in size
# In short: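 MCF 10A cells exposed to compound 48 hr at 37 C, 5% CO2, then Hoechst-stained 40 min. Laser-scanning imaging of nuclear DNA content (405 nm ex, 500-530 nm em); re-replication scored as rise in nuclei with elevated fluorescence intensity.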
# Chain of ATP-dependent DNA helicase Q1 (Homo sapiens) (P46063 whole entry, looked up): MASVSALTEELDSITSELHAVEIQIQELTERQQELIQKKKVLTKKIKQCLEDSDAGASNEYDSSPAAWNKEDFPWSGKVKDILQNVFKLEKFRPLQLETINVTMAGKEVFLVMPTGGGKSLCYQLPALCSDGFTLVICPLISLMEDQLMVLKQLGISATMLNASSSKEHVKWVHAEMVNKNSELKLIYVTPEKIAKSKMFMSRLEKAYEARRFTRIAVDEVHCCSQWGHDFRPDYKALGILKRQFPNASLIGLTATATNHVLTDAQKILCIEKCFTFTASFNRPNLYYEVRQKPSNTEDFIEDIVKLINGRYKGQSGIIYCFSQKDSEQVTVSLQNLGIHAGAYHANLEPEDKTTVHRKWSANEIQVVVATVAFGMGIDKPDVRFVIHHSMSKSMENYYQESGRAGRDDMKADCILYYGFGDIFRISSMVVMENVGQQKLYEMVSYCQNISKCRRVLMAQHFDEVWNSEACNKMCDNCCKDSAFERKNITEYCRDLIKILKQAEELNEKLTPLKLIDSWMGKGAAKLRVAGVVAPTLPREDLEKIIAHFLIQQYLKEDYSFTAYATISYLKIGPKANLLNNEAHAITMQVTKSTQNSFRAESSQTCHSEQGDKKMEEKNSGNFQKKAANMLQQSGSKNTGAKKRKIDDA
compound,measurement,setting,value
C[N+]1(C)CCc2cc3c(cc2[C@H]1[C@@H]1OC(=O)c2c1ccc1c2OCO1)OCO3,Potency,[1],inactive
same,Potency,[2],inactive
same,Potency,[3],inactive
same,Potency,[4],inactive
CC(C)(O)[C@@H]1C2OC(=O)[C@@H]1[C@]1(O)C[C@H]3O[C@]34C(=O)O[C@H]2[C@]14C (tested in a mixture with another compound),Potency,[1],inactive
same,Potency,[2],inactive
same,Potency,[3],inactive
C=CCN1CCc2cccc3c2[C@H]1Cc1ccc(O)c(O)c1-3,Potency,[2],inactive
CCCN1CCCC2Cc3[nH]ncc3CC21 (stereo not drawn),Potency,[5],inactive
same,Potency,[6],inactive
same,Potency,[7],inactive
N#C/C(=C/c1ccc(O)c(O)c1)C(N)=S,Potency,[2],inactive
same,Potency,[3],inactive
CCCN1CCc2cccc3c2[C@H]1Cc1ccc(O)c(O)c1-3,Potency,[2],inactive
same,Potency,[3],inactive
N[C@@H](Cn1ccc(=O)[nH]c1=O)C(=O)O,Potency,[1],inactive
same,Potency,[2],inactive
CC12NC(Cc3ccccc31)c1ccccc12 (stereo not drawn),Potency,[5],inactive
same,Potency,[2],inactive
same,Potency,[6],inactive
same,Potency,[7],inactive
COc1ccc2c(c1O)-c1cccc3c1[C@@H](C2)N(C)CC3,Potency,[2],inactive
same,Potency,[3],inactive
same,Potency,[4],inactive
CC(C)[C@@]1(NC(=O)[C@@H]2C[C@@H]3c4cccc5[nH]cc(c45)C[C@H]3N(C)C2)O[C@@]2(O)[C@@H]3CCCN3C(=O)[C@H](Cc3ccccc3)N2C1=O,Potency,[2],inactive
same,Potency,[3],inactive
Cc1cc([C@@H]2CCCN2C)on1,Potency,[1],inactive
same,Potency,[2],inactive
same,Potency,[4],inactive
N[C@@]1(C(=O)O)CC[C@@H](C(=O)O)C1,Potency,[5],inactive
same,Potency,[2],inactive
same,Potency,[4],inactive
same,Potency,[6],inactive
same,Potency,[7],inactive
C[C@@H]1O[C@@H](O[C@H]2C[C@@H](O)[C@]3(CO)[C@@H]4C(CC[C@]3(O)C2)[C@@]2(O)CC[C@H]([C@@H]3COC(=O)C3)[C@@]2(C)C[C@H]4O)[C@H](O)[C@H](O)[C@H]1O (stereo partly drawn),Potency,[2],inactive
same,Potency,[3],inactive
same,Potency,[4],inactive
CCCn1c(C)c(C(=O)c2ccc3ccccc3c2)c2ccccc21,Potency,[5],inactive
same,Potency,[2],inactive
same,Potency,[6],inactive
CC(=O)OCC1=C(C(=O)O)N2C(=O)[C@@H](NC(=O)CCC[C@@H](N)C(=O)O)[C@H]2SC1,Potency,[1],inactive
same,Potency,[2],inactive
same,Potency,[4],inactive
CCN(CC)c1ncnc2c1ncn2[C@@H]1O[C@H](COP(=O)(O)OP(=O)(O)C(Br)(Br)P(=O)(O)O)[C@@H](O)[C@H]1O,Potency,[5],inactive
same,Potency,[6],inactive
same,Potency,[7],inactive
CCCN1CCC[C@@H](c2cccc(O)c2)C1,Potency,[2],inactive
same,Potency,[4],inactive
